Laboratory results as given in PubChem BioAssay.

Legend:
PEG-3 [1] = biological target: PEG-3 (UniProt Q6IN02); assay: inhibition of PEG-3 promoter-driven reporter – cell-based, HeLa, luciferase, CREF/GAPDH counter-screen panel, dose response (AID 624167); conditions: CREF/GAPDH counter-screens; HeLa PEG-Prom luciferase reporter, overnight, run 1, dose range 1, at 100 µM (top of the series) unless noted
PEG-3 [2] = biological target: PEG-3 (UniProt Q6IN02); assay: as above; conditions: CREF/GAPDH counter-screens; HeLa PEG-Prom luciferase reporter, overnight, run 2, dose range 1, at 100 µM (top of the series) unless noted

PEG-3, sequence (Q6IN02 whole entry, looked up): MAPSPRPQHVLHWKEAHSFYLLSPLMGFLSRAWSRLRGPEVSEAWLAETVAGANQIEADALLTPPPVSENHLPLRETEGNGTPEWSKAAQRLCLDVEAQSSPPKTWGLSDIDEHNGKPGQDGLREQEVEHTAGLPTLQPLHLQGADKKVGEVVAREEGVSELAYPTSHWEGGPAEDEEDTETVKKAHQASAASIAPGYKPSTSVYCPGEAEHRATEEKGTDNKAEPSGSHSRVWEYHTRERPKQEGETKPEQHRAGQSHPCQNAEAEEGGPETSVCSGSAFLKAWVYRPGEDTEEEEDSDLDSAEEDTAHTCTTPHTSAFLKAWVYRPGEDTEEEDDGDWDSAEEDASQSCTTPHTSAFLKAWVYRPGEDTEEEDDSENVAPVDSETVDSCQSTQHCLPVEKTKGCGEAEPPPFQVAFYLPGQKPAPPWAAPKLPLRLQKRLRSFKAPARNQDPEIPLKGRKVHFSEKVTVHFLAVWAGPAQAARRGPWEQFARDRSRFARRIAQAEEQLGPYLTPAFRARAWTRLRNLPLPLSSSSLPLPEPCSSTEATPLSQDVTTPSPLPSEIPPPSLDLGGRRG

| Compound | inhibition (PEG-3 [1]) | inhibition (PEG-3 [2]) |
| --- | --- | --- |
| CN(C)CCNc1ncnc2c1sc1nc(N3CCOCC3)c3c(c12)CC(C)(C)SC3 | 98% | 101% |
| COc1ccc(-c2cc(C(F)F)n3ncc(C(=O)n4ccnc4C)c3n2)cc1 | 99.6% | 101% |
| CCN(CC)CCNc1cccc2sc3ccccc3c(=O)c12 | 94.6% | 95.9% |
| CCc1ccc(NC(=O)CSc2nc3ccccc3c(=O)n2CCCN2CCC(C)CC2)cc1 | 99.2% | 101% |
| CCOC(=O)c1c(NC(=O)COc2ccccc2F)sc2c1CC(C)(C)NC2(C)C | 89.1% | 102% |
| CCN1CCN(c2ncc(C(=O)Nc3cc(Cl)ccc3OC)c3ccccc23)CC1 | 100% | 98.7% |
| COc1ccc(/C=C/C(=O)c2ccc3c4c(cccc24)CC3)cc1OC | 101% | 102% |
| COc1ccc(CC(N)c2csc(NC(=O)Nc3ccccc3C(C)(C)C)n2)cc1 (stereo not given) | 102% | 98.5% |
| COc1cc(/C=C2\SC(=S)N(CCC(=O)N3CCCCC3)C2=O)cc(OC)c1OC | 98.1% | 99% |
| O=C(Nc1ccc(-c2cn3ccsc3n2)cc1)c1ccc(F)c(S(=O)(=O)N2CCOCC2)c1 | 0.918% | -62.2% |
| O=Nc1c(O)ccc2cc(S(=O)(=O)O)ccc12 | 84.7% | 89.5% |
| CCOC(=O)c1sc2nc(CSc3ccccc3)nc(N3CCCN(C)CC3)c2c1C | 101% | 99% |
| O=C(C[C@H]1C[C@H](C(=O)N2CCCCC2)[C@@]2(CCc3ccccc3)c3[nH]c4ccc(Cl)cc4c3CCN2C1=O)NCCc1ccccn1 | 94% | 93.1% |
| Cc1ccccc1NC(=O)Nc1nc(C(N)C2CCCCC2)cs1 (stereo not given) | 98.9% | 99.7% |
| Cc1cc(-n2c(SCC(=O)Nc3ccc(F)c(F)c3)nc3n[nH]c(C)c3c2=N)ccc1Cl | 100% | 95.3% |
| COc1ccc(-n2ncc3c(N(C)C4CCCCC4)ncnc32)cc1 | 96.6% | 89.4% |
| O=C(Nc1ccccc1)c1nc[nH]c1C(=O)NCCCNC(=O)c1[nH]cnc1C(=O)Nc1ccccc1 | -24.6% | 96.8% |
| CN(C)CCNc1ccc2ncn3c4ccc(O)cc4c(=O)c1c23 | 101% | 99.7% |
| CC1=NN(c2cccc(C(=O)O)c2)C(=O)/C1=C\C=C/c1ccccc1 | 86.8% | 99.5% [run 2, dose range 1, at 50 µM] |
| Cc1cc(C(=O)CN2C(=O)c3ccccc3S2(=O)=O)c(C)n1C(C)C | 101% | 94.7% |
| COc1ccc(C2c3ccc4ccccc4c3Oc3ncn(CCCO)c(=N)c32)cc1 (stereo not given) | 102% | 101% |
| CCN(C(=O)CSc1nc2n[nH]c(C)c2c(=N)n1-c1ccc(Cl)c(C)c1)c1cccc(C)c1 | 70.5% | 78% |
| Cc1cc(Sc2ncnc(N)c2[N+](=O)[O-])ncn1 | 102% | 102% |
| Cc1ccc(N2CC(C(=O)Nc3nccs3)CC2=O)cc1Cl (stereo not given) | 99.5% | 63.6% |
| COc1ccc(-c2nc3c(C(=O)NCCN(C)C)cccc3c3ccccc23)cc1 | 102% | 99.5% |
| C=CCN=C1NN=C(c2cc(C)n(CC=C)c2C)CS1 | 93.6% | 97.6% |
| COc1ccc(S(=O)(=O)N2c3ccccc3OCC2c2ccccc2)cc1 (stereo not given) | -135% | -3.52% |

| Compound | inhibition (PEG-3 [1]) | inhibition (PEG-3 [2]) |
| --- | --- | --- |
| O=C(C=Cc1ccccn1)c1ccccc1 | 101% | 101% |
| CC(C)(C)c1ccc(/C=N/Nc2ccc(C(=O)O)cc2)cc1 | 89% | 98.5% |
| COc1ccccc1NC(=O)c1cc(-c2cc(OC)c(OC)c(OC)c2)nc2ccccc12 | 47.9% | 50.1% [run 2, dose range 1, at 50 µM] |
| COc1ccc(-c2cc(C(=O)N3CCN(c4ccccc4F)CC3)c3ccccc3n2)c(OC)c1 | 27.3% | 47.4% |
| CC(NS(=O)(=O)OCC(Cl)(Cl)Cl)c1ccc(C(C)(C)C)cc1 (stereo not given) | 101% | 97.9% |
| CCOc1cc(/C=N/Nc2nc(-c3cccc(S(=O)(=O)N4CCCC4)c3)cs2)ccc1O | 77.8% | 95.5% |
| COC(=O)c1ccc(Nc2cc(C)nc3ccc(C)cc23)cc1 | 98.7% | 100% |
| Cc1cccc(N2CCN(C(=O)C3CCN(c4ncnc5c4nc4n5CCCCC4)CC3)CC2)c1C | 101% | 90.7% |
| NCCCNc1nc(N)c([N+](=O)[O-])c(NC2CCCCC2)n1 | 96% | 102% |
| CN(Cc1ccccc1)C(=O)c1ccc(Nc2nc(C(N)Cc3ccccc3)cs2)nc1 (stereo not given) | 102% | 101% |
| O=C1NC(Cc2ccc(O)cc2)c2nc3ccc(F)cc3c(=O)n2-c2cc3ccccc3cc21 (stereo not given) | 100% | 95.8% |
| CC(C)CC(N)c1csc(NC(=O)Nc2ccccc2C(C)C)n1 (stereo not given) | 99% | 101% |
| CCCN1CCc2c(sc(NC(=O)c3ccc(S(=O)(=O)N4CCN(C(=O)OCC)CC4)cc3)c2C(N)=O)C1 | 78.5% | 85.4% |
| O=C(Nc1cccc(S(=O)(=O)N2CCOCC2)c1)c1ccc2c(=O)n3c(nc2c1)CCCCC3 | 96.5% | 98% |
| COc1ccccc1CNC(=O)c1c(N)n(CCCN2CCOCC2)c2nc3ccccc3nc12 | 99.1% | 99% |
| CCN1CCN(CCNC(=O)c2ccc(/C=C3\Sc4ccccc4N(Cc4ccccc4F)C3=O)cc2)CC1 | 102% | 101% |
| C[C@@H]1[C@H]2[C@@H]3CC[C@@H](C3)[C@H]2CN[C@H]1c1cn(Cc2ccccc2)c2ccccc12 | 99.2% | 102% |
| CCCC(=O)NC(c1cccc([N+](=O)[O-])c1)c1ccc2cccnc2c1O (stereo not given) | 75.7% [run 1, dose range 1, at 50 µM] | 98.9% |
| Cc1ccc(C)c(OCC(O)CN2CCC(CN3C(=O)c4cccc5cccc(c45)C3=O)CC2)c1 (stereo not given) | 99.2% | 96.1% |
| COc1ccc(CN(C)C(=O)c2cc(-c3ccccc3)nc3ccc(C)cc23)c(OC)c1OC | 94.8% | 96.5% |
| CC(=O)Nc1cccc(NC(=O)c2cc(-c3cccnc3)nc3ccc(Cl)cc23)c1 | 87.9% | 97.3% |
| COc1ccc(C[C@H]2CN3C(=NC[C@@H]3Cc3ccc(O)cc3)N2C[C@H](C)NC(=O)c2ccc(C)c(Br)c2)cc1 | 102% | 102% |
| CCOC(=O)c1cnc2c(cnn2C)c1NCCCN(C)C | 80.7% | 88.6% |
| COc1ccc(CNCCC(c2ccccc2)c2ccc(OC(C)C)cc2)cc1OC (stereo not given) | 101% | 102% |
| Cc1c(OCC(=O)NC2CC(C)(C)NC(C)(C)C2)ccc2c1oc(=O)c1ccccc12 | 98% | 101% |
| CCCn1c(=N)n(CC(=O)c2ccc(Cl)cc2)c2ccccc21 | 101% | 100% |
| CCC(=O)NC(c1cccs1)c1cc([N+](=O)[O-])c2cccnc2c1O (stereo not given) | 100% | 101% |

| Compound | inhibition (PEG-3 [1]) | inhibition (PEG-3 [2]) |
| --- | --- | --- |
| Cc1ccc(S(=O)(=O)N2CCCCC2)cc1C(=O)N(C)CC(=O)Nc1ccc(Cl)c(C(F)(F)F)c1 | 74.6% | 60.6% |
| CN(CC(=O)Nc1ccc(Cl)c(C(F)(F)F)c1)C(=O)c1cc(-c2ccncc2)nc2ccccc12 | 102% | 98.9% |
| COc1ccc(CN2CCN(C(=O)c3cc(-c4cccnc4)nc4ccc(Cl)cc34)CC2)c(OC)c1OC | 74.9% | 83% |
| COc1cccc(NC(=O)Nc2cccc(C(=O)O)c2)c1 | 87% | 81.3% |
| c1ccc(-c2cc(-c3nc4ccccc4[nH]3)c3ccccc3n2)cc1 | 86.8% | 88.6% |
| COc1cc(/C=C/c2ccc3cccc(O)c3n2)ccc1O | 92.4% | 99.9% |
| O=C1OCCC1Sc1nnc(-c2ccc(Cl)cc2Cl)o1 (stereo not given) | 92.6% | 94.1% |
| COC(=O)c1ccc(OCC2c3cc(OC)c(OC)cc3CCN2C(=O)c2ccco2)cc1 (stereo not given) | 77.9% | 73.5% |
| Cc1cc2c(c(/C=C/C(=O)c3ccccc3)c1)OC1(C=C2)Oc2ccccc2C(=O)N1C (stereo not given) | 102% | 101% |
| CCCN(CC(=O)Nc1cc(Cl)cc(Cl)c1)CC(=O)Nc1ccc(F)c(F)c1F | 101% | 99% |
| COc1ccc(C2c3c(ncn(CCCN4CCOCC4)c3=N)Oc3ccc4ccccc4c32)cc1OC (stereo not given) | 102% | 100% |
| Cc1ccc(C2(CCNCc3ccc(N(C)C)cc3)CCOC(C(C)C)C2)cc1 (stereo not given) | 99.6% | 101% |
| O/N=C(\c1ccc(Cl)cc1Cl)c1ncc(C(F)(F)F)cc1Cl | 86% | 97.3% |
| c1ccc(CCNc2nc(-c3ccncc3)nc3ccccc23)cc1 | 52.1% | 47.8% |
| O=C(c1ccoc1)N1CCN(c2cc(-c3ccccc3)nc3cc(-c4ccccc4)nn23)CC1 | 58.2% | 66% |
| CCN(Cc1ccccc1)S(=O)(=O)c1ccc(C(=O)N(CCCN(C)C)c2nc3cc4c(cc3s2)OCO4)cc1 | 102% | 101% |
| O=C(NC(c1ccc(F)cc1)c1ccc2ccccc2n1)C1CCN(Cc2cccc(C(F)(F)F)c2)CC1 (stereo not given) | 91.2% | 94.1% |
| CC1CCCCN1CCNC(=O)c1ccc2c(=O)n(Cc3ccc(Cl)cc3)c(=S)[nH]c2c1 (stereo not given) | 101% | 99.1% |
| COc1ccc(-c2cc(C(=O)Nc3ccccc3N3CCOCC3)c3ccccc3n2)cc1OC | 2.08% | 15% |
| COc1ccc2nc3n(c(=O)c2c1)-c1cc2ccccc2cc1C(=O)NC3Cc1ccc(O)cc1 (stereo not given) | 86.9% | 98.8% |
| CN1CCC(NC(=O)c2cc(-c3cccc(Br)c3)nc3ccccc23)CC1 | 100% | 101% |
| NC(=O)c1nsc(C(=O)N(c2ccccc2F)C(C(=O)NCc2ccccc2)c2ccc(O)cc2)c1N (stereo not given) | 98.6% | 99.3% |
| O=C1N[C@@H](c2ccccc2)COC(=O)[C@@H](Cc2ccc(F)cc2)CC/C=C/C[C@H]1CC(=O)N(CCO)Cc1ccccc1 | 95.6% | 97.4% |
| Cc1ccc(C2=NC(=O)/C(=C/c3cc(O)c(O)c(Br)c3)S2)cc1 | 88.6% | 79.4% |
| CC(C)c1ccc(NC(=O)Nc2nc(C(C)N)cs2)cc1 (stereo not given) | 100% | 98.9% |
| CN1CCC(N(C)S(=O)(=O)c2ccc(NC(=O)COc3ccc(Br)cc3Cl)cc2)CC1 | 99.8% | 101% |
